# Only some compounds are listed: those with a hit (about 6.5% of all), similar ones and a draw of the others.
# TGFb inhibitor: blocks TGF-b signaling; AID 588855; 1.2% of 410,000 active; Potency, µM (top dose mostly 46.1 µM), for inactives: top-dose activity, negative = inhibition, usual class: inhibitors; HepG2 CAGA-GFP TGF-b/SMAD3 reporter, GFP fluorescence, 18 h; TGF-beta stimulated, 500 pg/mL final; also: potency is read from the fitted curve at half-maximal effect; % is scaled to controls: 0 for no effect and ±100 for the full control effect; nearly all actives have a fitted effect of over 65% in size
#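 Inhibition of TGF-beta-driven CAGA-GFP reporter expression in HEPG2 cells is measured by cellular GFP fluorescence after 18 h stimulation with 500 pg/mL recombinant TGF-beta in 1% FBS medium at 37 degrees C.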
# Giardia kill: Giardia lamblia killing. Giardia lamblia trophozoite viability. activity change, % at 7.66 µM, hits read low. 0.15% of 340,000 active. AID 540267; in the data active = activity change below about -80%; inconclusive = between about -30% and that limit;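 also: parasites exposed to compound for two days anaerobically before the ATP read; % is scaled to controls: 0 for no effect and ±100 for the full control effect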
#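 Compounds were tested on trophozoites seeded at 100 cells/well and held 48 hrs at 37 deg C anaerobically. An ATP-based luminescent kit measured the remaining live cells.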
# HT1080NT lethal: kills 2HG-producing HT-1080-NT fibrosarcoma cells | 1.6% of 360,000 active | Potency, µM (doses to about 46.1 µM), for inactives: top-dose activity, negative = less viability, hits mostly cytotoxic | HT-1080-NT fibrosarcoma viability, CellTiter-Glo ATP luminescence, 48 h;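 also: NT is the 2HG producing partner of a matched IDH1 knockdown line; potency is read from the fitted curve at half-maximal effect; 0% = DMSO-treated cells and -100% = media-only wells without cells; nearly all actives have a fitted effect of over 55% in size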
#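 A 48-hour cytotoxicity screen used HT-1080-NT cells plated 2 hours before compound delivery. ATP-based CellTiter-Glo luminescence measured viability, normalized to DMSO and no-cell controls.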
# HepG2 viability: counter-screen for TGF-b inhibitors: cytotoxicity in HepG2 cells | 0.76% of 410,000 active | Potency, µM (top dose mostly 46.1 µM), inactives show at the top dose activity change, negative = cytotoxicity, usual class: cytotoxic | HepG2 CAGA-GFP viability, ATP luminescence, 18 h; also: potency is read from the fitted curve at half-maximal effect
#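 HepG2 CAGA-GFP cells (1000/well, DMEM with 1% FBS) received compound, then TGF-beta at 500 pg/mL final, and were incubated 18 hours at 37 degrees C. Viability was read by CellTiter-Glo luminescence. Media-only wells were set as complete cell-killing and DMSO as no toxicity.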
# IL-1B inflam inh: blocks inflammasome-driven IL-1 beta release | THP-1 LPS/ATP IL-1B secretion, AlphaLISA, 16 h; active compounds read low | activity change, % at 57.5 µM | 4.7% of 360,000 active; in the data active = activity change below about -50%; inconclusive = mostly about -30% to -49%; also: % is scaled to controls: 0 for no effect and ±100 for the full control effect
#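 Secreted IL-1B measured by AlphaLISA bead assay after 16 h compound exposure of THP-1 cells; compounds (final up to 57.5 uM) added 1 h before LPS (250 ng/mL) and ATP (1.25 mM) stimulation; lower signal means less secretion.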
# HT1080 IDH1KD tx: kills HT-1080 cells with IDH1 knockdown; Potency, µM (doses to about 46.1 µM), inactives show top-dose activity, negative = toxicity, actives largely listed as cytotoxic; 2% of 360,000 active; AID 686971; HT-1080 IDH1 knockdown viability, ATP luminescence, 48 h;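 also: potency is read from the fitted curve at half-maximal effect; 0% = DMSO wells and -100% = cell-free medium wells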
#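 HT-1080-IDH1KD cells (IDH1 knocked down), 750/well in RPMI with 5% FBS, treated with compound 48 h at 37 degrees C. Viability by CellTiter-Glo luminescence, normalised to DMSO and no-cell wells; concentration-response curves classed.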
# Starred values were filed as active, the others as inactive; u = inconclusive; x = no result given; [ ] = remark or other dose. Unless noted, calls follow the shape of the dose curve; as a rule, active = well fitted curve in the direction sought with a large enough effect; inconclusive = small, poorly fitted or top-dose-only effect, or another doubt; inactive = no such curve, though single readings can be large; an effect the other way counts as inactive or inconclusive.
SMILES,TGFb inhibitor,Giardia kill,HT1080NT lethal,HepG2 viability,IL-1B inflam inh,HT1080 IDH1KD tx
O[C@@H]1Cc2ccccc2O[C@H]1c1ccccc1,-3%,-3,2%,-5%,21,6%
Cc1ccc(Nc2nc(-c3c(C)nc4ncccn34)cs2)cc1,u,-26,0.18µM*,-19%,-98*,u
COc1ccc(NC(=O)Cn2nnc(C(=O)NCc3ccc4c(c3)OCO4)c2N)cc1,3%,-6,-21%,-10%,-5,-29%
CCC1=C(c2ccc(C)cc2)S(=O)(=O)N=C1N1CCC(C(=O)NCc2ccccc2Cl)CC1,u,x,x,-27%,x,x
CCOc1ccc(C(=O)N/N=C(/C)C2C(=O)c3ccccc3C2=O)cc1,3%,-16,-12%,6%,32,-12%
COc1cc(OC)c(C#N)c(S(=O)(=O)Cc2ccccc2)c1,-8%,2,25%,1%,-21,8%
CC1=C(C)CC(C(=O)Nc2ccc(C(N)=O)cc2)C(C(=O)O)C1 (stereo not given),-2%,-1,1%,0%,15,10%
CC1SC(c2cccc(Cl)c2)NC1=O (stereo not given),-1%,-14,4%,1%,-16,-2%
CN1CCN(C(=O)CCN2C(=O)/C(=C\c3ccc(Cl)cc3Cl)SC2=S)CC1,u,87,u,-67%,-85*,u
CCOC(=O)COn1c(=O)c(-c2ccco2)[n+]([O-])c2ccccc21,23%,-15,11%,-1%,-69*,13%
CC1(C)Oc2ccc3ccc(=O)oc3c2/C(=C/Nc2ccccc2)C1=O,-18%,34,-25%,-5%,-59*,-28%
CCOc1ncccc1C(=O)N1CCN(C(c2ccccc2)c2ccccc2)CC1,-4%,11,-27%,-25%,-90*,-28%
O=c1c2cc(Cl)ccc2[nH]c(=S)n1Cc1ccco1,25%,1,7.9µM*,-5%,40,11µM*
O=C(NC(c1cccnc1)c1ccc2c(c1)OCO2)C1CCN(CCOc2ccc(Cl)cc2Cl)CC1 (stereo not given),u,x,u,-47%,-68*,18µM*
Cc1cc(C)nc(Sc2nc(C)nc3c2oc2ccccc23)n1,u,2,u,7%,u,u
O=C(NCCS(=O)(=O)c1ccc(Br)cc1)c1ccccc1,34%,16,-4%,-2%,19,7%
O=[N+]([O-])c1ccc(N2CCN(C(=S)Nc3ccccc3)CC2)cc1,-2%,15,0%,0%,10,-6%
CCOC(=O)N1CCN=C1SCc1ccc(C(F)(F)F)cc1,6%,-11,-21%,1%,-82*,-3%
COc1cc(OC)nc(Nc2nc(C(N)Cc3ccc(Cl)cc3)cs2)n1 (stereo not given),u,x,23µM*,11µM*,-89*,u
O=C(/C=C/c1ccc(-c2ccc(F)cc2)o1)N1CCCC1,-18%,-20,-14%,-15%,-75*,-8%
CC(=O)N1CCc2c(sc3c2c(=O)n(CCc2ccccc2)c(=O)n3Cc2ccc(F)cc2)C1,11µM*,x,x,-63%,x,x
NC(=S)NN=C1c2ccccc2-c2ccccc21,6.3µM*,-5,-8%,-111%,-15,-7%
O=C(NNc1ccccc1)OCc1ccccc1,0%,x,u,-11%,-18,3.3µM*
O=C(O)CC1S/C(=N/N=C/C2CC=CCC2)NC1=O (stereo not given),0%,3,-3%,-2%,-16,17%
Cc1ccc(NC(=O)c2sc(Cl)nc2C)c(C)c1,3%,37,14%,44%,-65*,15%
SMILES,TGFb inhibitor,Giardia kill,HT1080NT lethal,HepG2 viability,IL-1B inflam inh,HT1080 IDH1KD tx
CN1CCN(c2ccc(S(=O)(=O)N3CCCCC3)cc2NC(=O)/C=C/c2ccc(OC(F)F)cc2)CC1,u,-6,u,-100%,-80*,u
CCc1ccccc1NC(=S)N1CCNC(=O)C1CC(=O)OC (stereo not given),24%,9,21%,6%,29,u
C/C=C(\C)C(=O)OC(C)(C)[C@@H]1Cc2cc3ccc(=O)oc3cc2O1,6.3µM*,-20,-5%,-32%,-1,1%
Oc1c(CN2CCN(c3ccccn3)CC2)cc(Cl)c2cccnc12,u,-13,u,-52%,1,u
Cc1nc2c(C)cccn2c(=O)c1NC(=O)c1ccc(Br)o1,5%,17,-4%,0%,7,1%
O=C(NC1CCCCC1)C(c1ccc(F)cc1)N(CCCN1CCOCC1)C(=O)c1ccc(CN2CCOCC2)o1 (stereo not given),u,6,7%,18%,-1,17%
Cc1onc(-c2ccccc2Cl)c1C(=O)Oc1ccc(Br)cc1,u,x,x,-42%,x,x
Cc1ccc2c(c1)c(C)c(C)n2CC(O)Cn1nc(C)c(Br)c1C (stereo not given),u,1,16µM*,16µM*,u,u
COc1ccc2[nH]c(C)c(C(=O)CN3CCN(C/C=C/c4ccccc4)CC3)c2c1,-3%,12,-1%,-39%,u,-1%
C=CS(=O)(=O)N(Cc1ccccc1Br)[C@H](CO)Cc1ccccc1,u,18,u,-68%,-108*,u
O=C(CCN(CCO)Cc1ccccc1)Nc1ccc(Br)cc1,0%,-2,u,-7%,0,u
C/C(=N\NC(N)=S)c1cc(-c2ccccc2)c(-c2ccccc2)s1,13µM*,-9,u,-41%,u,u
COc1cc(/C=N\NC(=O)c2ccc(Cl)cc2)ccc1Oc1ccc([N+](=O)[O-])cn1,-9%,-10,-13%,1%,-16,-14%
COc1ccc(-c2cnc3c(NC=O)cc(-c4cccc(NS(C)(=O)=O)c4)cn23)cc1OC,u,x,2.3µM*,-1%,-24,4.6µM*
COc1ccc(NC(=O)c2cccc(-n3c(C)ccc3C)c2)c(OC)c1,-9%,-13,-16%,-20%,-61*,-26%
O=C(Nc1cccc2ccccc12)NC(Cc1ccccc1)C(=O)O (stereo not given),16%,-7,1%,11%,14,12%
Cc1ccc(OCCCCn2ccnc2C)c(C)c1,u,12,-25%,-9%,-56*,-16%
Cc1ccc(S(=O)(=O)N(c2cccc(C(F)(F)F)c2)C2C=CS(=O)(=O)C2)cc1 (stereo not given),-23%,15,1%,-6%,-91*,-29%
O=C(Cn1nnc(-c2ccccc2NC(=O)c2ccccc2F)n1)NC1CCCC1,-1%,20,u,-8%,-7,9%
COC(=O)CC1Oc2ccc(C)cc2-n2cc(-c3ccc(F)cc3)nc21 (stereo not given),5%,x,x,-10%,x,x
COc1ccc(-c2nc(-c3ccccn3)no2)cc1,-1%,-81*,8.2µM*,3.5µM*,-1,9.2µM*

# From PubChem
